Experiment [1] is described as follows: StAR promoter reporter inhibitors, counter-screen for LRH-1 inverse agonist project, cell-based, luminescence, high throughput (AID 651611; in the data active = inhibition above about 28%). Particulars: StAR promoter luciferase reporter counterscreen, at 3.6 µM, active compounds read high. In general terms: A counterscreen serves to expose hits that act by an unwanted route or on another target.
The target in experiment [2] is Nuclear receptor subfamily 5 group A member 2 (Homo sapiens) (UniProt O00482). In words: LRH-1 (NR5A2) inverse agonists, retest, confirmation, cell-based, luminescence (AID 651613).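 Note: HEK293T cells co-transfected with LRH-1 and StAR promoter luciferase reporter; 0% = vehicle wells and 100% = parental cells lacking receptor.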 The note with it: cell-based LRH-1 luciferase reporter, inverse agonism; at 3.6 µM; active compounds read high. For orientation: A reporter such as luciferase makes a cellular process visible.
Chain of Nuclear receptor subfamily 5 group A member 2 (Homo sapiens) (O00482 whole entry, looked up): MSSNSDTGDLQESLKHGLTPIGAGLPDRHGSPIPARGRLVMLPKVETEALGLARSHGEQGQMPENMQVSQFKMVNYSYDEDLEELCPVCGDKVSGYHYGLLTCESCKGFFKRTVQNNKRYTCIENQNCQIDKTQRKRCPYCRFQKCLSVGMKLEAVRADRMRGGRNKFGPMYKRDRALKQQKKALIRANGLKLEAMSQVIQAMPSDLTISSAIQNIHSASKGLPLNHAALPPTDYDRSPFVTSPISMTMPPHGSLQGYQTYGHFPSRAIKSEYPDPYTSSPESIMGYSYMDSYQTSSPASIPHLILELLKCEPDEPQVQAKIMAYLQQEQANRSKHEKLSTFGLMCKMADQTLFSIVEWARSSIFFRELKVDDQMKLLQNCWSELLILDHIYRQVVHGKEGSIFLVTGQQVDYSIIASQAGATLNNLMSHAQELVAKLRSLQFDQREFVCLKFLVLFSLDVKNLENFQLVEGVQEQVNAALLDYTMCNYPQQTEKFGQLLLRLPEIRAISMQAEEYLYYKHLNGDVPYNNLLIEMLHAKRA
Experiment [3] deals with Steroidogenic factor 1 (Homo sapiens) (UniProt Q13285). The experiment in a line: SF1 (NR5A1) inverse agonists, counter-screen for LRH-1 inverse agonist project, cell-based, luminescence, high throughput (AID 651614; in the data active = inhibition above about 44%;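 note: cells cotransfected with StAR promoter reporter and SF1 expression vector; 0% = vehicle on cells with receptor and 100% = vehicle on cells lacking receptor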). The note with it: cell-based SF1 luciferase reporter, at 3.6 µM, active compounds read high.
Chain of Steroidogenic factor 1 (Homo sapiens) (Q13285 whole entry, looked up, the tested form may be a part): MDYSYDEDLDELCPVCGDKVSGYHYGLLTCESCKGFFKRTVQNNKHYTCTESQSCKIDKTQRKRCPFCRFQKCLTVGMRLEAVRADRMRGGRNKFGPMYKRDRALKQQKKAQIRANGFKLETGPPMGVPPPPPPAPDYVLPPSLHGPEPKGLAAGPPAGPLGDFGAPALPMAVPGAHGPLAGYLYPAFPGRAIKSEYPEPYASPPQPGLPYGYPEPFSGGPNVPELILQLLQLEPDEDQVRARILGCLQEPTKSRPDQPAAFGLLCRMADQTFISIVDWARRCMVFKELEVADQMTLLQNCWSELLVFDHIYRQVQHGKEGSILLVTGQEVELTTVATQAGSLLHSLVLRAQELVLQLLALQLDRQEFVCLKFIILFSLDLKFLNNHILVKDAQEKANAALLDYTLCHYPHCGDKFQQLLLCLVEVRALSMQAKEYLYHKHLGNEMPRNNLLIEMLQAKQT
A short description of experiment [4]: VP16 transactivation reporter inhibitors, counter-screen for LRH-1 inverse agonist project, cell-based, luminescence, high throughput (AID 651615; in the data active = inhibition above about 33%). The note with it: Gal4-VP16 luciferase reporter cells, at 3.6 µM, active compounds read high.

A number with no mark means an inactive call. Active and inactive are the calls of the source. Cut-off read from the data, not from the text of the source, unless noted: active = inhibition above about 42%; inactive = the rest.

Regarding `COc1ccc(NC(=O)CSC2=C(C#N)C(c3ccco3)C3=C(CCCC3=O)N2)c(OC)c1` (configuration not stated), the inhibition (in general, the change of the read-out against control, counted positive when it falls) is 14% in experiment [1], 55.5% (active) in experiment [2], 52.5% (active) in experiment [3] and -14.7% in experiment [4].
`Cc1ccc(C)c(NC(=O)CSc2nnc(-c3ccccc3)n2N)c1`: the inhibition in experiment [1] is -26.9%; in experiment [2] it was 53% (active); in experiment [3], 44.7% (active); in experiment [4], -20.5%.
Consider `CSc1ccc(CNc2cccc3ccccc23)cc1`, for which the inhibition in experiment [1] was 3.79%; in experiment [2], 35.3%; in experiment [3], 24.7%; in experiment [4], -39.8%.
On the same counts, the results for `O=C(Nc1ccc(Cl)cn1)c1ccc([N+](=O)[O-])o1` are -0.66%, 51.5% (active), 55% (active) and -20.8%.
As to `Cc1cc(-c2nnc(SCC(=O)Nc3cccc(C)c3C)n2N)n[nH]1`, the inhibition in experiment [1] was 5.59%; in experiment [2] it was 53.3% (active); in experiment [3] it was 48.2% (active); in experiment [4], -4.91%.
Take `Cc1ccc(OCCC(=O)OCC(=O)Nc2ccc(N3CCOCC3)cc2)cc1`: the inhibition in experiment [1] is 16.6%; in experiment [2], 54.8% (active); in experiment [3], 46.6% (active); in experiment [4], -7.59%.
On to `NC(=O)C1CCN(C(=O)COc2ccc3c4c(c(=O)oc3c2)CCC4)CC1`, for which the inhibition in experiment [1] is 5.21%; in experiment [2], 42.7% (active); in experiment [3] it was 36.4%; in experiment [4], -10.9%.
In the case of `COc1ccccc1NC(=O)CN1CCN(CC(=O)Nc2ccc(S(N)(=O)=O)cc2)CC1`, the inhibition was 19.1% in experiment [1], 49.8% (active) in experiment [2], 47.7% (active) in experiment [3] and -15.6% in experiment [4].
As for `CC(C)OC(=O)C(=O)NNc1ccccc1`, the inhibition was 12.3% in experiment [1], 12.2% in experiment [2], 4.1% in experiment [3] and 11.9% in experiment [4].
For `CCc1c(O)nc(SCC(=O)Nc2ccc(OC)cc2)n(C2CCCCC2)c1=O`, the inhibition was 13.3% in experiment [1], 55.5% (active) in experiment [2], 51.4% (active) in experiment [3] and 5.01% in experiment [4].
On the same counts, the results for `Cc1cc(OCC(=O)Nc2cccnc2)c2c(C)c(C)c(=O)oc2c1` are 10.8%, 63.2% (active), 52.8% (active) and -34.7%.
For the compound `O=C(NCCN1C(=O)S/C(=C\c2ccc(OC(F)F)cc2)C1=O)c1cnccn1`, the inhibition is 44% (active) in experiment [1], 30.1% in experiment [2], 33.1% in experiment [3] and 14.9% in experiment [4].
On the same counts, the results for `Cc1onc(-c2c(F)cccc2Cl)c1C(=O)c1ccccc1O` are 7.24%, 51.3% (active), 49.1% (active) and -0.7%.
The corresponding values for `CCN(CC)C1Oc2cc3c(cc2C(c2cc(OC)c(OC)c(OC)c2)C1C)OCO3` (configuration not stated) are 31.5% (active), 18.4%, 29.8% and 25.9%.
With `COc1cc(CCNc2ccc3nnc(-c4ccccc4)n3n2)cc(OC)c1OC`, the inhibition in experiment [1] is 50.7% (active); in experiment [2] it was 37.5%; in experiment [3], 28.6%; in experiment [4] it was -65.1%.
The corresponding values for `O=C1C=C(c2ccccc2)OC2(CCCC2)O1` are 19.8%, 67.3% (active), 61.2% (active) and -4.15%.
The corresponding values for `Cc1cc2ncn(/N=C/c3ccc([N+](=O)[O-])o3)c2cc1C` are 17.6%, 69.1% (active), 68.2% (active) and -19.6%.
The corresponding values for `O=C(Nc1cccc(S(=O)(=O)Nc2ccc(Cl)cc2)c1)c1ccc(Cl)nc1` are 41.3% (active), 65% (active), 63.3% (active) and 56.9% (active).

These data come from PubChem BioAssay.
